# Experimental data as given in PubChem BioAssay (NCI).
# This is part of a sample that, as a whole, favours compounds with a hit. Of some 79,000 tested, about 15% had one in any assay. Values without a mark were called inactive. Active and inactive are the calls of the source. Cut-off read from the data, not from the text of the source: active = growth inhibition above about 70%; inactive = the rest.
# Columns and labels:
# [1] = NCI Yeast Anticancer Drug Screen. Data for the rad50 strain (AID 155);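 note: 0% = growth of vehicle-only cultures of the same strain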; conditions: S. cerevisiae rad50 strain growth inhibition; at 50.0 µM; hits give high values
# How it was run: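 Relative growth inhibition (compound vs vehicle) was measured in yeast with a defined repair-gene alteration.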
# [2] = NCI Yeast Anticancer Drug Screen. Data for the mec2-1 strain (AID 157); conditions: S. cerevisiae mec2-1 strain, at 50.0 µM, hits give high values
# How it was run: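 mec2-1 yeast strain, carrying an alteration in DNA damage repair or cell cycle control, was exposed to compounds; growth inhibition was measured relative to vehicle-treated controls.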
# [3] = NCI Yeast Anticancer Drug Screen. Data for the sgs1 mgt1 strain (AID 161);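 note: 0% = growth of cultures given vehicle only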; conditions: S. cerevisiae sgs1 mgt1 strain, at 50.0 µM, hits give high values
# How it was run: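 Yeast cells carrying a defined DNA-repair defect were exposed to test compounds. Growth inhibition was measured relative to vehicle-treated controls.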
# [4] = NCI Yeast Anticancer Drug Screen. Data for the cln2 rad14 strain (AID 165);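 note: 0% = growth equal to vehicle treated cultures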; conditions: S. cerevisiae cln2 rad14 strain, at 50.0 µM, hits give high values
# How it was run: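 Yeast carrying cln2 and rad14 alterations (cell cycle control and DNA damage repair) were exposed to compounds. Growth inhibition was measured against vehicle-treated controls.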
# [5] = NCI Yeast Anticancer Drug Screen. Data for the bub3 strain (AID 167); conditions: S. cerevisiae bub3 mutant strain, at 50.0 µM, hits give high values
# How it was run: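 Screening used yeast with an engineered genetic alteration affecting cell cycle control. Compound-exposed cultures were compared with vehicle cultures, and reduced growth was taken as inhibition.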
# [6] = NCI Yeast Anticancer Drug Screen. Data for the mlh1 rad18 strain (AID 175); conditions: S. cerevisiae mlh1 rad18 strain growth inhibition; at 50.0 µM; hits give high values
# How it was run: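 Growth inhibition of the yeast strain was measured after compound exposure and expressed relative to vehicle-treated controls. The strain carries defined defects in DNA damage repair.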
Compound,growth inhibition [1],growth inhibition [2],growth inhibition [3],growth inhibition [4],growth inhibition [5],growth inhibition [6]
CCOC(=O)c1ccc(NC=O)cc1,4.1%,7.35%,-8.75%,-12.5%,1.95%,-24.1%
C(=C\CSc1ccccn1)/CSc1ccccn1,50%,6.4%,56.6%,18.6%,49.4%,25%
Cc1ccc(Cc2cc(=O)[nH]c(=O)[nH]2)cc1,0.2%,-8.25%,-13.2%,-76.5%,2.7%,5.4%
c1ccc(-c2nc3cc4ccccc4cc3nc2-c2ccccc2)cc1,-17.4%,-12.6%,-4.9%,-35.6%,-25.9%,-18.6%
CCOC1CCCC(OCC)O1 (stereo unspecified),-44.4%,-48.5%,-19.9%,12%,-37.6%,-27.9%
Brc1ccc(Br)nc1,-7.6%,-4.65%,-10.1%,8.05%,-10.1%,-12.9%
O=C1/C(=C/c2ccco2)CC/C1=C\c1ccco1,23.4%,15%,29%,-18.1%,14.1%,44.5%
CC1CCCCC(=O)N1 (stereo unspecified),11.6%,13.4%,27.7%,5.1%,18.6%,-1.35%
FC(F)(F)C1(C(F)(F)F)OS2(OC(C(F)(F)F)(C(F)(F)F)c3ccccc32)c2ccccc21,0.5%,3.4%,3.3%,-22.9%,-1.1%,-5.1%
CCCCCCP(=O)(CCCC)CCCC,38.1%,11.9%,41.2%,-20.9%,-12%,-0.2%
O=C(O)c1ccncc1C(=O)c1csc2ccccc12,7.9%,14.2%,27.1%,22.1%,30.4%,19.3%
CCCCCCCCCCCCCCCCCCN=C(N)N,-1.55%,-10.8%,12.8%,22.4%,-2.25%,10.8%
COC(=O)C(C(=O)OC)C(Br)(OC(C)=O)OC(C)=O,-8.95%,8.2%,4.55%,6.65%,11.1%,-3.35%
COC(=O)C1C(C)C1c1ccc2c(c1)OCO2 (stereo unspecified),2.65%,2.05%,-0.7%,-3.7%,-0.7%,-25.5%
CC(=O)OCC1OC(n2c(=O)n(-c3ccccc3)c(=O)c3ccccc32)C(OC(C)=O)C(OC(C)=O)C1OC(C)=O (stereo unspecified),-12.8%,11.3%,-7.9%,19.1%,-6.85%,4.65%
O=C(O)c1cc(/C=C/c2ccccc2)ccc1[N+](=O)[O-],-11.2%,25.5%,7.5%,-33.6%,-5.8%,-3.1%
O=[n+]1ccn([O-])c2cc(Cl)ccc21,13.6%,13.2%,10.2%,-16.2%,-5.1%,9.85%
N#CCCC1(CCC#N)CCCCCCC(CCC#N)(CCC#N)C(O)C1O (stereo unspecified),10.8%,-12%,-6.45%,3.15%,-15.2%,-46.2%
CCOC(=O)CC(CC(=O)OCC)(C(=O)OCC)C(=O)OCC,-2.2%,4.45%,8.55%,-57.2%,-17.3%,-1.95%
C[C@@]12CCC[C@H]1[C@@H]1CCC3=CC(=O)CC[C@]3(C)[C@H]1CC2,4.15%,1.45%,-5.55%,-27.1%,10.7%,1.05%
O=S(=O)(c1ccc(N=Cc2cccs2)cc1)c1ccc(N=Cc2cccs2)cc1,-13.2%,-22.1%,-10.1%,10.7%,5.35%,-13.8%

Compound,growth inhibition [1],growth inhibition [2],growth inhibition [3],growth inhibition [4],growth inhibition [5],growth inhibition [6]
CCCCCC(O)(CCCC)CCCCC,-10.7%,-1.65%,1.85%,19.9%,1.75%,15.9%
BrCC1=CC(c2ccccc2)(c2ccccc2)c2ccccc21,96.2% (active),97% (active),97.3% (active),94.3% (active),96.2% (active),96.1% (active)
c1ccc2c3nnc(c2c1)SCCCSc1nnc(c2ccccc12)SCCCS3,-9.3%,-13.3%,-2.5%,1.6%,1.8%,-0.95%
O=C(Oc1ccc[nH]c1=O)C1CC1,17.9%,7.45%,67.2%,14%,22.2%,38%
Clc1ccc(N=Nc2ccccc2)cc1,-2.45%,12.3%,4.4%,-14.7%,1.7%,5.25%
CCC1(C)NC(=O)OC1=O (stereo unspecified),2.25%,-5.7%,-27.6%,7.75%,20.5%,4.65%
CCC(C)CCC(=O)C(C)C(=O)O (stereo unspecified),5.7%,3.1%,3.45%,-11.3%,4.45%,0.5%
C=C1C(=O)O[C@H]2C[C@@H]1C(=O)CC(C)CCCC(C)=CCC[C@@]2(C)O (stereo partly specified),24.4%,7.65%,15.2%,11.2%,-0.1%,-49.4%
Cc1c(CCCl)c(Cl)n2c(nc3ccccc32)c1C#N,38.7%,20.8%,39.4%,32.5%,22.8%,57.1%
COc1cc(C(=O)O)ccc1OC(C)=O,7.4%,-20.1%,-2.15%,2.15%,-6.6%,1.35%
O=C(S)C(=O)Cc1cn[nH]n1,-3.95%,-1.9%,-4.5%,6.15%,-7.25%,-26.8%
O=[N+]([O-])c1cc(N(c2ccccc2)c2ccccc2)cc([N+](=O)[O-])c1,2.05%,-12.4%,-30.4%,9.95%,-2.8%,-22.6%
CCOC(=O)c1ccc(NC(=O)Nc2cc(C(F)(F)F)ccc2Cl)cc1,89.2% (active),28.3%,92.9% (active),92.2% (active),86.7% (active),94% (active)
NC(=O)c1ccccc1NC(=O)C(=O)C(c1cnc2ccc([N+](=O)[O-])cc2n1)[N+](=O)[O-] (stereo unspecified),9.7%,-1.1%,19.6%,12.9%,5.85%,28.8%
CC1CCOCCCOC(=O)CCOCCC(=O)OCCCOCCCOC(=O)CCOCCC(=O)O1 (stereo unspecified),0.7%,2.4%,5%,15.9%,-5.95%,-4.45%
O=C(O)c1ccccc1SC1OC(=O)c2ccccc21 (stereo unspecified),-0.45%,-8.75%,2.35%,-58.7%,2.75%,-1.45%
COc1cc(O)c2c(c1)C(=O)c1cc(C)cc(O)c1C2=O,-15.1%,-22.9%,-18.6%,-21.1%,-26.2%,-10.8%
CC(C)(C)NC(=O)NCCCCCCNC(=O)NC(C)(C)C,-15.5%,-13.9%,-7.45%,-27.9%,8.05%,-7.9%
Cc1c(Cl)c(N)c(Cl)c(Cl)c1Cl,15.7%,-4.5%,19.1%,-7.3%,28.6%,8.75%
COC(=O)c1nc(N)nc(C(=O)OC)c1C(=O)C(C)C,5.4%,-10.7%,-24.9%,-13.4%,-29%,-1%
